# According to PubChem BioAssay (Tox21):
# The source made the active and inactive calls. The call rests on the fitted dose curve; in most records, active means well fitted curve in the direction sought with a large enough effect in the repeat runs; inconclusive means weak or mixed curves; inactive means flat fitted curve, though single readings scatter.
# Test: qHTS assay to test for compound auto fluorescence at 535 nm (green) in HEK293 cells (AID 720680)
# Details: green autofluorescence 485/535 nm; series mostly up to 91.3 µM; fluorescence, % of fluorescein: at the top concentration
# Text: U.S. Tox21 Program National Center for Advancing Translational Sciences [NCATS] NIH Chemical Genomics Center [NCGC] U.S. Environmental Protection Agency [EPA] National Institutes of Environmental Health Sciences [NIEHS] National Toxicology Program [NTP] U.S. Food and Drug Administration [FDA] Tox21 Assay Overview: Compound auto fluorescence often interferes with screening of the compound library against various biological targets and signaling pathways. Some of these compounds may have fluorophoric properties. Such properties may interfere with the assay outputs resulting in false positives and/or negatives. To decrease such complications and ensure the compound activities are relevant in terms of biological response, the Tox21 10K compound library was screened for auto fluorescence. From the fluorophores used as reporter signals in our screening assays, the auto fluorescence equivalencies of compounds against three fluorophores have been evaluated: Triamterene, Fluorescein and Rose Bengal sodium for blue, green and red fluorescence, respectively. The fluorescence intensities were measured using Excitation/Emission wavelengths at 405/460nm, 485/535nm and 540/590nm for blue, green and red labels, respectively. This assay includes the green fluorescence data.
# Tox21 Assay Protocol Summary: 2,000 HEK293 cells in 5 uL of culture medium containing 10% dialyzed FBS per well were dispensed into black wall/clear bottom 1536-well plates using a Multidrop Combi Dispenser (Thermo Scientific). The assay plates were incubated for 4-5 hr at 37C to allow cell attachment to the well bottom, followed by the transfer of 23 nL compound or DMSO vehicle by a pintool work station (Kalypsys, San Diego, CA). After the assay plates were incubated overnight at 37C and 5% CO2, fluorescence intensities in the assay plates were measured by an Envision (PerkinElmer, Shelton, CT) plate reader using three labels for measuring blue, green and red fluorescence at […] 460, 535 and 590nm respectively.
# On the % scale 0 is the no-effect control and ±100 the full control effect.
Structure (SMILES),"fluorescence, % of fluorescein",outcome
O=Cc1ccc([N+](=O)[O-])cc1,-0.0265% (inactive),–
CCc1c(C)[nH]c2c1C(=O)C(CN1CCOCC1)CC2 (stereo not given),0.152% [at 18.6 µM] (inactive),–
Cc1ccc(S(=O)(=O)NC(=O)NC2CCCC2)cc1,-0.0568% [at 46 µM] (inactive),–
O=c1c2ccccc2oc2ccccc12,0.019% (inactive),–
CCCCCCCCC(=O)OCC(C)OC(=O)CCCCCCCC (stereo not given),0.0357% [at 95.7 µM] (inactive),–
CC1(C)C(=O)NC(=O)N1CO,-0.0268% (inactive),–
Cc1ccc(NC=O)c(C)c1,0.004% (inactive),–
O=C1OC(=O)C2CC=CCC12 (stereo not given),0.0381% (inactive),–
C/C=C1\[C@H]2C=C(C)C[C@]1(N)c1ccc(=O)[nH]c1C2,0.0305% [at 46 µM] (inactive),–
C1=COCCC1,-0.135% (inactive),–
CCn1nc(Cc2ccccc2)cc1C1CCN(C[C@H]2C[C@H](N(C)[C@@H](C(=O)O)C(C)C)C[C@@H]2c2cccc(F)c2)CC1,-0.0356% (inactive),–
COc1cc(CNC(=O)CCCC/C=C/C(C)C)ccc1O,–,inactive
OCC(O)c1ccccc1 (stereo not given),-0.113% (inactive),–
CCC(C)CCCC(C)(C)O (stereo not given),-0.111% (inactive),–
C=C[Si](OCC)(OCC)OCC,-0.01% (inactive),–
O=[N+]([O-])c1ccc(Cl)cc1Cl,0.0953% (inactive),–
CC(COc1ccccc1)NC(C)C(O)c1ccc(O)cc1 (stereo not given),0.0104% [at 18.6 µM] (inactive),–
CC(C(=O)O)c1ccc(/C=C2\CCCCC2=O)cc1 (stereo not given),0.0303% [at 46 µM] (inactive),–
CC(O)C(C)O (stereo not given),-0.017% [at 95.7 µM] (inactive),–
C=C[Si]1(C)O[Si](C)(C=C)O[Si](C)(C=C)O[Si](C)(C=C)O1 (stereo not given),-0.0425% (inactive),–

Structure (SMILES),"fluorescence, % of fluorescein",outcome
CCCc1nc(C)c2c(=O)[nH]c(-c3cc(S(=O)(=O)N4CCN(CC)CC4)ccc3OCC)nn12,-0.0182% [at 46 µM] (inactive),–
CCCCCCCCCCCCN1CCOCC1,0.12% (inactive),–
CCCOC(C)=O,-0.0302% (inactive),–
c1ccc(CN(Cc2ccccc2)Cc2ccccc2)cc1,-0.0149% (inactive),–
CC(C)(O)C(=O)O,0.0614% (inactive),–
CCCCCCCCCCCC(=O)OCC,-0.0421% (inactive),–
NC(=O)c1ccccc1C(N)=O,0.0103% (inactive),–
O=C(O)c1cc(C(=O)O)cc([N+](=O)[O-])c1,0.0605% (inactive),–
C[C@@H](O)[C@H]1C(=O)N2C(C(=O)O)=C(S[C@@H]3CN[C@H](CNS(N)(=O)=O)C3)[C@H](C)[C@H]12,0.162% [at 46 µM] (inactive),–
c1ccc(-c2ccc(-c3ccccc3)cc2)cc1,0.0075% [at 18.6 µM] (inactive),–
Cc1ccc2c(Cl)cc(Cl)c(O)c2n1,0.199% [at 46 µM] (inactive),–
CCCCCO,-0.027% (inactive),–
C=CCCC,-0.114% [at 95.7 µM] (inactive),–
CC(=O)c1ccc(Cl)c(Cl)c1Cl,-0.0553% (inactive),–
O=C1CCCN1CCO,0.215% (inactive),–
C=CC(=O)OCCCCCCCCCC,-0.0245% (inactive),–
O=[N+]([O-])c1cccc(I)c1,0.0176% (inactive),–
C(/C=C/C=C/Nc1ccccc1)=Nc1ccccc1,0.0567% (inactive),–
N#CCCCC(C#N)CCC#N (stereo not given),-0.0629% (inactive),–
FC(F)(Cl)C(F)(Cl)Cl,0.0097% (inactive),–
